Source: PubChem BioAssay AID1159580 (chemical genetic matrix, 2015)
Among all 5,500 compounds or so, about 2,000 (36%) were called active. Another 18% or so got no clear call; they are omitted. Rule as the data show it: active = normalized growth mostly below about 0.91 (no sharp cut-off); inconclusive = no clear call, values can overlap the other calls; inactive = mostly above about 0.92. Some of the results follow.

Experiment: chemical genetic growth profiling, strain panel (AID 1159580);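 also: tested at 20 µM; growth read once vehicle control cultures reached saturation at 30 °C; 1 = growth at the plate median or of vehicle wells; lower values mean less growth of the strain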
Conditions: S. cerevisiae deletion strains, growth OD
[1] = locus YDL101C, strain DUN1, active compounds read low
[2] = locus YHR030C, strain SLT2, active compounds read low
[3] = locus YHR079C, strain IRE1, active compounds read low
[4] = locus YJL095W, strain BCK1, active compounds read low
[5] = locus YJR066W, strain TOR1, active compounds read low
[6] = locus YLR113W, strain HOG1, active compounds read low
[7] = locus YNL183C, strain NPR1, active compounds read low
[8] = locus YOR231W, strain MKK1, active compounds read low
[9] = locus YPL256C, strain CLN2, active compounds read low
[10] = locus YAL013W, strain DEP1, active compounds read low
[11] = locus YGR078C, strain PAC10, active compounds read low
[12] = locus YGR229C, strain SMI1, active compounds read low
[13] = locus YJR075W, strain HOC1, active compounds read low
[14] = locus YMR263W, strain SAP30, active compounds read low
[15] = locus YMR307W, strain GAS1, active compounds read low
[16] = locus YNL128W, strain TEP1, active compounds read low
[17] = locus YNL153C, strain GIM3, active compounds read low
[18] = locus YPL241C, strain CIN2, active compounds read low
[19] = locus YAL040C, strain CLN3, active compounds read low
[20] = locus YDR363W, strain ESC2, active compounds read low
[21] = locus YER002W, strain NOP16, active compounds read low
[22] = locus YNL175C, strain NOP13, active compounds read low
[23] = locus YNL197C, strain WHI3, active compounds read low
[24] = locus YNL224C, strain SQS1, active compounds read low
[25] = locus YOR083W, strain WHI5 (second series), active compounds read low

Measured: normalized growth

Cc1onc(-c2ccccc2Cl)c1-c1nc2ccccc2c(=O)o1
inactive: locus YAR019C, strain CDC15, active compounds read low 0.97 | locus YBL105C, strain PKC1, active compounds read low 0.975 | locus YBR135W, strain CKS1, active compounds read low 0.975 | locus YBR136W, strain MEC1, active compounds read low 0.973 | locus YBR160W, strain CDC28, active compounds read low 0.971 | locus YDL017W, strain CDC7, active compounds read low 0.969 | locus YDL028C, strain MPS1, active compounds read low 0.979 | [1] 0.963 | locus YDL108W, strain KIN28, active compounds read low 0.97 | locus YDL132W, strain cdc53, active compounds read low 0.975 | locus YDL214C, strain PRR2, active compounds read low 0.968 | locus YDR052C, strain DBF4, active compounds read low 0.969 | locus YDR054C, strain cdc34, active compounds read low 0.964 | locus YDR226W, strain ADK1, active compounds read low 0.97 | locus YDR477W, strain SNF1, active compounds read low 0.962 | locus YER123W, strain YCK3, active compounds read low 0.953 | locus YER133W, strain GLC7, active compounds read low 0.984 | locus YFL009W, strain cdc4, active compounds read low 0.974 | locus YFL029C, strain CAK1, active compounds read low 0.956 | locus YFR003C, strain YPI1, active compounds read low 0.972 | locus YFR019W, strain FAB1, active compounds read low 0.979 | locus YFR028C, strain CDC14, active compounds read low 0.973 | locus YGR040W, strain KSS1, active compounds read low 0.96 | locus YGR052W, strain FMP48, active compounds read low 1.03 | locus YGR092W, strain DBF2, active compounds read low 0.983 | [2] 0.958 | [3] 0.936 | locus YHR082C, strain KSP1, active compounds read low 0.991 | locus YHR205W, strain SCH9, active compounds read low 0.932 | locus YIL147C, strain SLN1, active compounds read low 0.969 | [4] 0.954 | locus YJL128C, strain PBS2, active compounds read low 0.925 | locus YJL157C, strain FAR1, active compounds read low 0.987 | locus YJR016C, strain ILV3, active compounds read low 0.974 | locus YJR066W, strain TOR1 (second series), active compounds read low 0.967 | [5] 0.978 | locus YKL048C, strain ELM1, active compounds read low 0.947 | locus YKL067W, strain YNK1, active compounds read low 0.961 | locus YKL101W, strain HSL1, active compounds read low 0.939 | locus YKL193C, strain SDS22, active compounds read low 0.969 | locus YKL203C, strain TOR2, active compounds read low 1.02 | [6] 0.872 | locus YLR133W, strain CKI1, active compounds read low 0.965 | locus YLR403W, strain SFP1, active compounds read low 0.953 | locus YML070W, strain DAK1, active compounds read low 0.956 | locus YMR001C, strain CDC5, active compounds read low 0.974 | locus YMR205C, strain PFK2 (second series), active compounds read low 0.955 | locus YMR277W, strain FCP1, active compounds read low 0.987 | locus YNL006W, strain LST8, active compounds read low 0.982 | locus YNL020C, strain ARK1, active compounds read low 0.969 | locus YNL161W, strain CBK1, active compounds read low 0.969 | [7] 0.96 | locus YNL207W, strain RIO2, active compounds read low 0.97 | locus YNL222W, strain SSU72, active compounds read low 0.975 | locus YNL307C, strain MCK1 (second series), active compounds read low 0.987 | locus YOL078W, strain AVO1, active compounds read low 0.976 | locus YOL136C, strain PFK27, active compounds read low 0.958 | locus YOR061W, strain CKA2, active compounds read low 0.961 | locus YOR119C, strain RIO1, active compounds read low 0.983 | [8] 0.929 | locus YOR329C, strain SCD5, active compounds read low 0.966 | locus YPL031C, strain PHO85, active compounds read low 0.978 | locus YPL153C, strain RAD53, active compounds read low 0.956 | locus YPL204W, strain HRR25, active compounds read low 0.978 | locus YPL209C, strain IPL1, active compounds read low 0.969 | [9] 0.882 | locus YPR025C, strain CCL1, active compounds read low 0.975 | locus YPR106W, strain ISR1, active compounds read low 0.96 | locus YPR111W, strain DBF20, active compounds read low 0.963 | strain NNK1, active compounds read low 0.958 | strain TSCII, active compounds read low 0.968

Cc1cccc2nc(-c3ccccc3)oc(=O)c12
inactive: [10] 0.966 | locus YBR229C, strain ROT2, active compounds read low 0.975 | [1] 0.968 | locus YDR150W, strain NUM1, active compounds read low 0.934 | locus YEL061C, strain CIN8, active compounds read low 0.936 | [11] 0.959 | [12] 0.984 | [2] 0.708 | locus YHR087W, strain rtc3, active compounds read low 0.953 | locus YJL187C, strain SWE1, active compounds read low 0.946 | locus YJR043C, strain POL32, active compounds read low 0.971 | [13] 0.942 | locus YKL190W, strain CNB1, active compounds read low 0.987 | locus YLR039C, strain RIC1, active compounds read low 0.826 | locus YLR058C, strain SHM2 (second series), active compounds read low 0.968 | locus YLR262C, strain YPT6, active compounds read low 0.942 | locus YML094W, strain GIM5, active compounds read low 0.88 | locus YMR219W, strain ESC1, active compounds read low 0.976 | [14] 0.958 | [15] 0.735 | [16] 0.974 | [17] 0.975 | locus YNL298W, strain CLA4 (second series), active compounds read low 0.95 | locus YNL322C, strain KRE1, active compounds read low 0.983 | locus YNR030W, strain Alg12, active compounds read low 0.929 | locus YOL006C, strain TOP1, active compounds read low 0.801 | [18] 0.915 | locus YPR135W, strain CTF4, active compounds read low 0.812
active: locus YLR085C, strain ARP6, active compounds read low 0.744 | locus YPL055C, strain LGE1, active compounds read low 0.781

COc1ccccc1OCC(O)CN1CCN(CC(=O)Nc2c(C)cccc2C)CC1 (configuration not stated)
inactive: [10] 0.996 | locus YAL021C, strain ccr4, active compounds read low 0.991 | locus YAL026C, strain drs2, active compounds read low 1.03 | locus YAL030W, strain snc1, active compounds read low 1.01 | [19] 1 | locus YBL061C, strain skt5, active compounds read low 1.02 | locus YBR009C, strain hhf1, active compounds read low 0.986 | locus YBR023C, strain chs3, active compounds read low 1.03 | locus YBR171W, strain sec66, active compounds read low 1.02 | locus YBR231C, strain swc5, active compounds read low 0.991 | locus YBR279W, strain paf1, active compounds read low 1.02 | locus YCL011C, strain gbp2, active compounds read low 1.01 | locus YCL016C, strain dcc1, active compounds read low 1.04 | locus YCL061C, strain MRC1 (second series), active compounds read low 1 | locus YCL061C, strain MRC1, active compounds read low 0.993 | locus YCL069W, strain vba3, active compounds read low 1.02 | locus YCR088W, strain abp1, active compounds read low 1.02 | locus YDL005C, strain med2, active compounds read low 1 | locus YDL040C, strain nat1, active compounds read low 1 | locus YDR001C, strain nth1, active compounds read low 1 | locus YDR069C, strain doa4, active compounds read low 0.991 | locus YDR137W, strain rgp1, active compounds read low 1.06 | locus YDR159W, strain sac3, active compounds read low 0.912 | locus YDR195W, strain ref2 0.993 | locus YDR297W, strain sur2, active compounds read low 1 | locus YDR334W, strain swr1, active compounds read low 1 | locus YDR335W, strain msn5, active compounds read low 1.01 | [20] 0.998 | locus YDR392W, strain spt3, active compounds read low 0.942 | locus YEL003W, strain gim4, active compounds read low 0.976 | locus YEL037C, strain rad23, active compounds read low 1.01 | locus YEL061C, strain CIN8 (second series), active compounds read low 0.997 | [21] 0.993 | locus YER015W, strain faa2, active compounds read low 1.01 | locus YER016W, strain bim1, active compounds read low 1.03 | locus YER111C, strain swi4, active compounds read low 1.02 | locus YER155C, strain BEM2 (second series), active compounds read low 0.957 | locus YFR010W, strain ubp6, active compounds read low 0.97 | locus YGL167C, strain pmr1, active compounds read low 0.989 | locus YGL173C, strain kem1, active compounds read low 0.987 | locus YGL227W, strain vid30, active compounds read low 1.02 | locus YGL240W, strain doc1, active compounds read low 0.987 | locus YGL253W, strain hxk2, active compounds read low 1.06 | locus YHR013C, strain ard1, active compounds read low 1.03 | locus YHR027C, strain rpn1, active compounds read low 0.988 | [2] 1.06 | [3] 1.05 | locus YHR142W, strain chs7, active compounds read low 1.02 | locus YJL092W, strain hpr5, active compounds read low 1 | locus YJL095W, strain BCK1 (second series), active compounds read low 1.02 | [4] 1.02 | locus YJL115W, strain asf1, active compounds read low 1 | locus YJL129C, strain trk1, active compounds read low 1.03 | locus YJL154C, strain vps35, active compounds read low 1 | locus YJL164C, strain tpk1, active compounds read low 0.979 | locus YJL166W, strain qcr8, active compounds read low 0.997 | [5] 0.977 | [13] 1 | locus YKL160W, strain elf1, active compounds read low 1.01 | locus YKR026C, strain gcn3, active compounds read low 1 | locus YKR091W, strain srl3, active compounds read low 1 | locus YLL001W, strain dnm1, active compounds read low 0.964 | locus YLL026W, active compounds read low 1.01 | locus YLL041C, strain sdh2, active compounds read low 1.02 | locus YLR027C, strain aat2, active compounds read low 1 | [6] 0.982 | locus YLR221C, strain rsa3, active compounds read low 0.972 | locus YLR258W, strain gsy2, active compounds read low 1.03 | locus YLR262C, strain YPT6 (second series), active compounds read low 1.02 | locus YLR320W, strain mms22, active compounds read low 0.937 | locus YLR342W, strain FKS1, active compounds read low 1.02 | locus YLR357W, strain rsc2, active compounds read low 0.99 | locus YLR370C, strain arc18, active compounds read low 1.01 | locus YLR384C, strain iki3, active compounds read low 0.997 | locus YML120C, strain ndi1, active compounds read low 0.976 | locus YMR058W, strain fet3, active compounds read low 1.01 | locus YMR125W, strain sto1, active compounds read low 1.01 | locus YMR129W, active compounds read low 0.988 | locus YMR205C, strain PFK2, active compounds read low 1 | locus YMR231W, strain pep5, active compounds read low 1 | [15] 1.02 | locus YNL071W, strain lat1, active compounds read low 1 | [17] 1.06 | [22] 1.01 | [7] 0.963 | [23] 1.01 | locus YNL209W, strain ssb2, active compounds read low 1.02 | [24] 1.01 | locus YNL248C, strain rpa49, active compounds read low 1.07 | locus YNL322C, strain KRE1 (second series), active compounds read low 1.02 | locus YNR049C, strain mso1, active compounds read low 1 | locus YOR001W, strain rrp6, active compounds read low 0.924 | locus YOR070C, strain gyp1, active compounds read low 1.01 | locus YOR080W, strain dia2, active compounds read low 1.01 | [25] 1.02 | locus YOR083W, strain WHI5, active compounds read low 0.974 | locus YOR106W, strain vam3, active compounds read low 1.04 | [8] 1.01 | locus YOR265W, strain rbl2, active compounds read low 0.98 | locus YOR270C, strain vph1, active compounds read low 0.991 | locus YOR290C, strain snf2, active compounds read low 1.06 | locus YPL051W, strain arl3, active compounds read low 1.04 | locus YPL078C, strain atp4, active compounds read low 1.07 | locus YPL106C, strain sse1, active compounds read low 1.1 | locus YPL240C, strain hsp82, active compounds read low 1 | [18] 1.01 | [9] 1.05

N.N.N.N.N.N.N.N.N.N.N.N.N.N.O.O.[Ru+4].[Ru+5].[Ru+5]
inactive: [14] 0.993
active: [19] 0.206 | [20] 0.323 | [21] 0.155 | [11] 0.158 | [12] 0.151 | [13] 0.115 | [15] 0.218 | [16] 0.194 | [17] 0.193 | [22] 0.175 | [23] 0.154 | [24] 0.173 | [25] 0.167
